Shown is part of a subset that was picked to be rich in hits.
Pf Dd2 inh: blocks in vitro growth of P. falciparum Dd2 | P. falciparum Dd2 growth, SYBR Green, 72 h | Potency, µM (titrated, usually from 28.9 µM), for inactives: top-dose activity, negative = inhibition, hits mostly inhibitors | 120,000 tested, 4.3% active | AID 1347417; active = well fitted inhibition curve with a large enough effect;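 also: plate controls were DMSO vehicle for no effect and reference drug for full effect; nearly all actives have a fitted effect of over 65% in size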
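Readout: SYBR Green fluorescence, 485 nm excitation, 535 nm emission, after ~16 h lysis at 37C. Before that, Dd2-infected red cells (2.5% hematocrit) grew 72 h with compound, 29 uM top final concentration.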
* = called active by the depositor; i = inactive; [ ] = another dose, or the depositor's remark. Potency is read from the fitted curve at half-maximal effect.

SMILES	Pf Dd2 inh
C[C@@H](NC(=O)C1=C[C@@H](NC(=O)Cc2cccs2)[C@@H](O)[C@H](O)C1)C(N)=O	10%[44.1 µM]
COc1ccc(CC(=O)Nc2c(C(=O)N3CCN(c4ccccc4F)CC3)oc3ccccc23)cc1OC	11µM*
Cc1noc(C)c1[S+](=O)([O-])N1CCC2(CC1)OCCN(c1ccc(F)cc1)C2=O	-20%[44.1 µM]
O=C(N[C@H]1CCN2C(=O)N(c3ccc(F)c(Cl)c3)C(=O)[C@@H]2C1)c1ccncc1	-24%[44.1 µM]
CCOc1ccccc1NC(=O)CSc1nc2cc(OC)c(OC)cc2c2nc(CCn3c(C)nc4ccccc43)nn12	3.2µM*
Cc1ccc(Cn2ccn(Cc3cccc(C(F)(F)F)c3)c(=O)c2=O)cc1	i
Cc1cccc(NC(=O)Cc2csc(COc3cccc(C)c3)n2)c1	38%
Cc1ccc(S(=O)(=O)N2CCc3c(C(=O)NCC(C)C)cccc32)cc1	-9%
O=C(NCCc1noc(C(F)(F)F)n1)[C@H]1CCC[C@H](O)C1	-1%
COc1ccccc1Nc1c2c(nc3ccc(NC(=O)/C=C/c4cccc(OC)c4OC)cc13)CCCC2	1.1µM*
O=C1NCCCCCN(C(=O)NCc2ccccc2)[C@H]2CCCC[C@@H]12	0%
O=C(NCc1ccc(F)cc1Cl)C1CCN(C(=O)c2ncn3c2COC(c2ccccc2)C3)CC1 (centres undefined)	i
COc1ccccc1CCc1nc(C2CC(=O)N(c3ccc(F)c(Cl)c3)C2)no1 (centres undefined)	58%
Cc1ccc(NC(=O)N[C@@H]2C=C(C(=O)NCC(N)=O)C[C@@H](O)[C@@H]2O)cc1	6%[44.1 µM]
Cc1nccn1CCCNC(=O)c1ccc2nc(C3CC3)oc2c1	-10%
CN(Cc1cccnc1)Cc1nc(CC(N)=O)nn1-c1ccc2c(c1)CCC2	-8%
Cc1ccn2c(Nc3ccc(C(C)C)cc3)c(-c3cccnc3)nc2c1	11µM*
C=CCNC(=O)C1COC2(CCCCC2)N1C(=O)c1cccc(F)c1 (centres undefined)	31%
Cc1noc(C)c1C(=O)N1CCN(c2ccc(Cl)nn2)C(=O)C1	34%
COc1ccc(CNC(=O)N2[C@H]3CC[C@@H]2c2cnc(-c4ccccc4)nc2C3)cc1	11µM*
O=C1Nc2ccccc2CC12CCCN2C1CCCCC1 (centres undefined)	10µM*
COc1ccc([C@@H]2CN(C(=O)Nc3ccc(C)cc3)[C@@H]3C4CCN(CC4)[C@@H]32)cc1	-10%
Cc1cc2[nH]c(=O)c(=O)[nH]c2cc1S(=O)(=O)N1CCN(c2cccc(C)c2C)CC1	7.9µM*
Cc1ccc(N2CCN(c3nc4c(c(=O)[nH]3)CCNC4)CC2)cc1	7%
O=C(c1ccc(C(F)(F)F)cc1)N1CCC(c2nn(-c3ccc(F)cc3)c(=O)[nH]2)CC1	i
SMILES	Pf Dd2 inh
CCCC(=O)N1Cc2ccccc2CC2(CCCCN2CC2CCOCC2)C1 (centres undefined)	8.9µM*
COc1cccc(NC(=O)Cn2c(C)cc3nc4n(c(=O)c32)CCC4)c1	i
Cc1ccc(-n2ncc(C(=O)NC3CCN(Cc4ccccc4)CC3)c2C2CCN(C(=O)OC(C)(C)C)CC2)cc1C	i
C=CCNC(=O)CCc1c(C)nn(-c2ccccc2)c1Oc1ccccc1	-22%
COc1ccc2c(CNCCc3ccco3)c(C(=O)O)n(Cc3ccccc3)c2c1	-12%
CC(=O)N1CCN(c2cc(-c3noc([C@@H]4CCCN4Cc4ccc(N(C)C)cc4)n3)ccn2)CC1	i
CC(=O)Nc1ccc([C@@H](O)[C@H]2COCC(=O)N2CCCc2ccccc2)cc1	i
Cc1cc(C(=O)N2CCC3(CCCN(CC4CCC4)C3=O)C2)nc(C)n1 (centres undefined)	-17%
COc1ccc(C(=O)N2CCC3(CC2)OC(=O)N(Cc2ccc(NC(C)=O)cc2)C3(C)c2ccccc2)cn1 (centres undefined)	-12%
CC1=C[C@@H](CNC(=O)C2CC2)[C@H](C(C)C)C[C@H]1Cc1nc2ccccc2n1C	i
Cc1ccsc1CN1CCc2c(sc3ncnc(N(C)C)c23)C1	5µM*
O=C(c1cc(-c2ccc(Cl)cc2)n[nH]1)N1CCN(S(=O)(=O)c2ccc(Br)s2)CC1	-25%
CC1=C[C@@H](CO)[C@H](C(C)C)C[C@H]1Cc1nnc(-c2cccnc2)o1	i
COC(=O)c1cc2n(n1)CCN(C(=O)Cc1[nH]nc3ccccc13)C2	-16%
Cc1nc(-c2ccco2)cc([C@H]2CN3CC[C@H]2C[C@@H]3CNC(=O)c2ccccc2)n1	i
Cc1ccc(CNC(=O)N2CCC(Cc3nc(-c4ccncc4)n[nH]3)CC2)cc1	-10%
CCn1ccc(C(=O)NCc2cccnc2N(C)CCc2ccccn2)n1	-11%
COCCNC(=O)[C@@H]1C[C@H](Oc2ccccc2)CN1C(=O)CCc1ccccc1	0%
CC1(C)CC(CC(=O)N[C@H](Cc2ccccc2)C2CC(O)C2)CC(C)(C)N1 (some centres undefined)	7%
COc1ccccc1NC(=O)c1sc2nc3c(cc2c1N)CCCCCC3	i
CN(C)C[C@@H]1CN(C2CCOCC2)C[C@H]1NC(=O)c1cnco1	24%
Cc1ccc(CN2CC(Oc3ccccc3C(=O)N3CCOCC3)C2)cc1C	2.8µM*
CCCc1noc(-c2cn(C3CCN(C(=O)c4ccc(C)cc4)CC3)nn2)n1	8%
Fc1ccc2cnc(N3CCC(N[C@H]4C[C@@H]5OCC[C@H]45)CC3)nc2c1	8.9µM*
O=C(NCC1CC1)c1nc2c(o1)CCN(Cc1ccc3c(c1)CCO3)CC2	i

Source: PubChem BioAssay (National Center for Advancing Translational Sciences (NCATS))
